Assay outcomes from PubChem BioAssay.
Rows were chosen to be rich in hits. Some 18% of all compounds tested hit in one or more screens of this group.
TDP1 cell CPT: growth inhibition of DT40 Tdp1-/-;hTDP1 cells with camptothecin (screen for TDP1 inhibitors) | chicken DT40 Tdp1-/-;hTDP1 cells + 20 nM CPT, ATP luminescence, 48 h | Potency, µM (series often up to 46.2 µM), inactives show at the top dose activity change, negative = growth inhibition, most hits filed as inhibitors | hit rate 12% among 420,000 | AID 686979; further: potency means the concentration at half of the fitted maximal effect; on the % scale 0 is the no-effect control and ±100 the full control effect; nearly all actives have a fitted effect of over 55% in size
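Chicken DT40 Tdp1-/- cells complemented with human TDP1, 400 cells/well, exposed to compounds plus 20 nM camptothecin for at least 48 h at 37 C; viability read as ATP content by CellTiter-Glo luminescence.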
TDP1 inh: blocks human tyrosyl-DNA phosphodiesterase 1; recombinant TDP1, AlphaScreen DNA substrate cleavage; Potency, µM (highest dose often 130 µM), without a hit: at the top dose activity change, negative = inhibition, actives largely listed as inhibitors; hit rate 0.28% among 350,000; Q9NUW8; further: potency means the concentration at half of the fitted maximal effect; on the % scale 0 is the no-effect control and ±100 the full control effect; nearly all actives have a fitted effect of over 40% in size
Target sequence (Q9NUW8 whole entry, looked up): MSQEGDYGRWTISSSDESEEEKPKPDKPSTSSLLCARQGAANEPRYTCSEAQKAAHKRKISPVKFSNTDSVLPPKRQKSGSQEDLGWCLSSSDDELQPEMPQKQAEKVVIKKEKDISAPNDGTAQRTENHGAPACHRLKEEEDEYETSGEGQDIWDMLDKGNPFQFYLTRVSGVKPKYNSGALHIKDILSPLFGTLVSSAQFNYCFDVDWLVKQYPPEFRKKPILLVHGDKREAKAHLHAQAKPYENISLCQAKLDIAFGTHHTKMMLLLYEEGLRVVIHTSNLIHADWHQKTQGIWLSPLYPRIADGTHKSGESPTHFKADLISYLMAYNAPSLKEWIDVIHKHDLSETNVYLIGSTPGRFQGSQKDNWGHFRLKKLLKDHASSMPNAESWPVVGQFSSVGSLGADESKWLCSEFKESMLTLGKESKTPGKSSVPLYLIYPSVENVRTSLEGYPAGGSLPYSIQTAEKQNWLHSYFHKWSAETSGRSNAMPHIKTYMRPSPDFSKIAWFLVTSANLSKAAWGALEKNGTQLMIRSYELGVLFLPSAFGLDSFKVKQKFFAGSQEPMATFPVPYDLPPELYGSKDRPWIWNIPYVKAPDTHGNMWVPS
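AlphaScreen read-out: signal falls as enzyme removes the 3' tyrosine-FITC from a 5'-biotinylated DNA oligo (15 nM, 5 min, RT). Enzyme was E. coli-made recombinant Tdp1 at 1 nM, exposed to compound for 15 min beforehand; beads 10 ug/ml, 10 min.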
HepG2 tox: counter-screen for TGF-b inhibitors: cytotoxicity in HepG2 cells. hit rate 0.76% among 410,000. HepG2 CAGA-GFP viability, ATP luminescence, 18 h. Potency, µM (highest dose often 46.1 µM), for the others: top-dose activity change, negative = cytotoxicity, hits mostly cytotoxic. AID 588856; further: potency means the concentration at half of the fitted maximal effect
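CellTiter-Glo luminescence gave cytotoxicity after 18 hours at 37 degrees C. The cells were HepG2 CAGA-GFP in 1% FBS DMEM, stimulated with 500 pg/mL TGF-beta after compound addition. %Activity was normalised to no-cell wells (complete cell-killing) and DMSO (no toxicity), and curves were fitted and classified.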
TDP1 cell noCPT: qHTS for Inhibitors of human tyrosyl-DNA phosphodiesterase 1 (TDP1): qHTS in cells in absence of CPT; hit rate 15% among 420,000; AID 686978, 2013; Potency, µM (titrated, usually from 46.2 µM), without a hit: at the top dose activity change, negative = growth inhibition, most hits filed as inhibitors; DT40 Tdp1-/- hTDP1 cells, no CPT, ATP luminescence, 48 h; further: potency means the concentration at half of the fitted maximal effect; on the % scale 0 is the no-effect control and ±100 the full control effect; nearly all actives have a fitted effect of over 55% in size
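A cellular qHTS used chicken DT40 cells lacking endogenous Tdp1 but carrying stably transfected human TDP1. Compounds were applied without camptothecin, and cell growth kinetics were judged by ATP-dependent luminescence after ≥48 hr.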
IL-1B inflam inh: inflammasome signaling inhibition, IL-1 beta readout | THP-1 LPS/ATP IL-1B secretion, AlphaLISA, 16 h; hits give low values | activity change, % at 57.5 µM | hit rate 4.7% among 360,000; in the data active means activity change below about -50%; inconclusive means mostly about -30% to -49%; further: on the % scale 0 is the no-effect control and ±100 the full control effect
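Secreted IL-1B measured by AlphaLISA bead assay after 16 h compound exposure of THP-1 cells; compounds (final up to 57.5 uM) added 1 h before LPS (250 ng/mL) and ATP (1.25 mM) stimulation; lower signal means less secretion.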
TGFb inhibitor: inhibitors of TGF-b signaling. Potency, µM (highest dose often 46.1 µM), without a hit: at the top dose activity, negative = inhibition, usual class: inhibitors. hit rate 1.2% among 410,000. HepG2 CAGA-GFP TGF-b/SMAD3 reporter, GFP fluorescence, 18 h; TGF-beta stimulated, 500 pg/mL final. AID 588855; further: potency means the concentration at half of the fitted maximal effect; on the % scale 0 is the no-effect control and ±100 the full control effect; nearly all actives have a fitted effect of over 65% in size
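Read-out: total well GFP (ex488/em500-530) summed from mean per-cell fluorescence. Cells: HEPG2 CAGA-GFP, 1% FBS DMEM, 18 h at 37 degrees C with 500 pg/mL final TGF-beta. Unstimulated wells served as the full-inhibition control; stimulated DMSO wells = 0%.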
Numbers without * were called inactive; ? = inconclusive; / = not tested or not shown. Unless noted, the call rests on the fitted dose curve; in most records, active means well fitted curve in the direction sought with a large enough effect; inconclusive means small, poorly fitted or top-dose-only effect, or another doubt; inactive means no such curve, though single readings can be large; an effect the other way counts as inactive or inconclusive.

SMILES | TDP1 cell CPT | TDP1 inh | HepG2 tox | TDP1 cell noCPT | IL-1B inflam inh | TGFb inhibitor
COc1cc(-c2cnc3c(NC=O)cc(-c4cccc(NC(C)=O)c4)cn23)cc(OC)c1OC | 0.517µM* | / | 8.6% | 0.517µM* | 157.1 | ?
CC(=O)N1CCN(c2ccc(NC(=O)c3ccc(Cl)c([N+](=O)[O-])c3)cc2)CC1 | ? | / | 2.6% | -15.2% | -52.4* | -2.4%
CC(Oc1ccccc1)C(=O)N[C@@H]1C(=O)N2[C@@H]1SC(C)(C)[C@@H]2C(=O)OCc1ccccc1 (stereo not given in full) | ? | / | -14.8% | ? | / | ?
O=S(=O)(Cc1ccccc1)N=Nc1c(O)[nH]c2ccc(Br)cc12 | 13µM* | 7.5% | -0.4% | 18.4µM* | 75.9 | ?
O=C(Nc1ccc(Cl)cc1)Nc1nnc(CSCc2ccc(Cl)cc2)s1 | 2.59µM* | 2.6% | -3.5% | 4.11µM* | -61.0* | ?
Cn1c(-c2ccccc2)cnc1NCc1ccc(F)cc1 | ? | / | -17.5% | ? | -0.2 | -5.3%
CC(C)c1ccc(NC(=O)c2cc(S(=O)(=O)NC3CCCCC3)ccc2F)cc1 | 16.4µM* | -2.6% | 12.6µM* | 18.4µM* | / | ?
COc1ccc(N2CCN(c3nc(Cl)nc(Nc4ccc(F)cc4)n3)CC2)cc1 | 18.4µM* | 7.6% | -6.9% | 18.4µM* | -78.9* | 0.9%
C=CCn1c(CNc2ccc(C)cc2)nnc1SCC(=O)N/N=C/c1ccc(O)cc1 | -4.8% | 8.8% | 1.6% | ? | 10.0 | -35.1%
Cc1cccc(OCC(O)Cn2c(N3CCCCC3)nc3c2c(=O)n(C)c(=O)n3C)c1 (stereo not given) | ? | / | 0.9% | 16.4µM* | 39.6 | -12.4%
COc1ccc(C(=O)Nc2ccccc2[N+](=O)[O-])cc1S(=O)(=O)N1CCOCC1 | -2.4% | 2.9% | -60.2% | ? | -61.8* | ?
O=C(Nc1ccc(Cl)cc1)C1Cc2c(-c3ccccc3Oc3ccccc3)ccnc2O1 (stereo not given) | 23.1µM* | / | -49.1% | ? | -53.4* | ?
O=c1c2sc3ccccc3c2n(Cc2ccc(Cl)cc2)c(=O)n1Cc1ccco1 | ? | 0.0% | -15.0% | 8.2µM* | / | -17.7%
COc1ccccc1-c1nc(C#N)c(N2CC(C)CC(C)C2)o1 (stereo not given) | ? | 3.7% | -14.0% | 18.4µM* | -6.4 | -36.9%
Cc1ccn2c(NC3CCCCC3)c(-c3ccc(C)o3)nc2c1 | 15.8µM* | 6.5% | / | 11.2µM* | / | /
Cc1nn(C)c(Nc2ccc(Br)cc2)c1Br | 14.6µM* | 5.0% | 4.7% | 18.4µM* | -54.6* | -0.9%
CN1C(=O)Cc2cc(S(=O)(=O)CCC(=O)Nc3ccc(F)c(Cl)c3)ccc21 | ? | 5.3% | -0.4% | -1.6% | / | ?
C[C@H](NC(=O)[C@H](Cc1ccccc1)NC(=O)c1cc2cc(Cl)ccc2n1C)C(=O)O | -5.5% | / | -1.8% | 5.9% | 15.1 | 91.1%
O=C(C[n+]1ccc(-c2ccccc2)cc1)Nc1ccc([N+](=O)[O-])cc1 | 10.3µM* | / | -22.8% | 14.6µM* | -18.9 | 4.0%
